Results taken from PubChem BioAssay (NCATS).
Records with an inconclusive call do not appear. Active and inactive are the calls of the source. Calls follow the shape of the dose curve; as a rule, active = well fitted cell-killing curve with a large enough effect; inconclusive = small, poorly fitted or top-dose-only effect, or effect the other way; inactive = no such curve, though single readings can be large or run the other way. Square brackets hold non-standard residues; d marks the D form. Peptide text beside a SMILES is read from it. * marks the point of attachment. Nva = CCC[C@H](N)C(=O)O; Cbz = O=C(OCc1ccccc1)*

Assay: Quantitative highthroughput screen to assess conditional lethalithy of SEM cells grown in RPMI1640 with unreated serum (RPMI+s) (AID 1963883); also: nearly all actives have a fitted effect of over 35% in size
Conditions: SEM B-ALL cells, CellTiter-Glo viability, 48 h; series mostly up to 45.8 µM; viability: at the top concentration
From the text: Assay Provider: Jason Cantor Ph.D.
Department of Biochemistry
University of Wisconsin-Madison, Madison, WI, USA
Chemical screening studies have identified drug sensitivities across hundreds of cancer cell lines but most putative therapeutics fail to translate. Discovery and development of drug candidates in models that more accurately reflect nutrient levels in human blood is a major challenge. Here we performed high-throughput screens in conventional versus Human Plasma-Like Medium (HPLM) to identify compounds that were "missed" when screening using the artificial culture condition. Sets of conditional anticancer compounds spanned phases of clinical development and included non-oncology drugs were assessed. […] We also traced conditional phenotypes for several chemotherapeutics to availability of HPLM-specific metabolites and confirmed others for compounds whose reported targets are encoded by nonessential genes. Our findings establish generalizable strategies for exploiting conditional lethality in HPLM to reveal therapeutic candidates and mechanisms of action in cancer cells.
Described herein are the results of each viability screens against three cell lines: NOMO1 (an acute myeloid leukemia cell line); P12-Ichikawa (a T-cell acute lymphoblastic leukemia); and SEM (a B-cell ALL). Each assay was screened using 3 different cell culture media: homemade human plasma-Like medium with 10% dialyzed fetal bovine serum (HPLM+ds); RPMI1640 with 10% untreated FBS and 5mM glucose (RPMI+s); and RPMI1640 with 10% dialyzed fetal bovine serum and 5 mM glucose (RPMI+ds).
PROTOCOL TABLE (as described by Inglese J, Shamu CE and Guy RK. 2007)
SEQUENCE No. (e.g., 1, 2, 3, etc.); […] (e.g., Cells, Incubation, Reagent, etc.); VALUE and DESCRIPTION.
1; Cells; 5 uL; white, solid bottom 1536-well Greiner assay plate.
2; Compounds; 23 nL; Kalypsis pin tool (Wako USA) equipped with a 1536-well pin head to transfer to the assay plates.
3; Incubation; 48 hours; 37C incubation.
4; Reagent; 3 uL; CellTiter Glo (Promega).
5; Incubation; 5 min, room temperature
6; Detection; Luminescence, Viewlux PerkinElmer.
NOTES (numbers refer to Sequence numbers above)
1. Briefly, 5 ul of cell reagent was dispensed using a Multidrop Combi Dispenser. The NOMO1 and SEM cells were plated at 500 cells/well and the P12-Ichikawa line at 1000 cells/well.
2. After seeding the cells, 23 nL of MIPE 4.1 library compounds (in DMSO) were added to each plate using a Kalypsys 1536 Pintool dispenser. Bortezomib at final concentration of […] and DMSO were added to each plate as positive and negative controls respectively. For each screen, MIPE 4.1 compounds were added over an eleven-point concentration range […] in 3-fold dilutions.
3. Each plate was covered with a stainless steel gasketed lid to prevent evaporation and incubated for 48 hour at 37C, 95% relative humidity, and 5% CO2.
4-5. Three microliter CellTilter-GloTM luminescent substrate mix (Promega) reagent was added to the assay plate and incubated at room temperature for 5 min.
6. The luminescence signal was measured using a ViewLux (PerkinElmer) multiplate reader with a 2 second exposure time per plate. Data for each compound were normalized as percent viability such that measurements for DMSO and the empty well controls in each plate were defined as 100% and 0%, respectively.
Potency is read from the fitted curve at half-maximal effect.

Compound | Potency | viability
Oc1ccc(C=Cc2cc(O)cc(O)c2)cc1 | 11800 nM (active) | 
Cc1c(-c2ccnn2C)cc(C(=O)NCc2ccc(S(C)(=O)=O)cn2)c(=O)n1-c1cccc(C(F)(F)F)c1 |  | 94.5% (inactive)
CNC1[C@H](O)C(O[C@@H]2C(O)C(O[C@H]3O[C@H]([C@@H](C)NC)CC[C@H]3N)[C@@H](N)C[C@H]2N)OC[C@]1(C)O (stereo not given in full) |  | 109% (inactive)
CCC[C@@H](C=O)NC(=O)[C@H](CC(C)C)NC(=O)[C@H](CC(C)C)NC(=O)OCc1ccccc1 (Cbz-Leu-Leu-[Nva]-aldehyde) | 526 nM (active) | 
CCCCCCCCCCCC1=C(O)C(=O)C=C(O)C1=O |  | 103% (inactive)
COC(=O)C1=C(C)NC(C)=C(C(=O)OC(C)C)C1c1cccc2nonc12 (stereo not given) |  | 94.5% (inactive)
C[N+]1(C)[C@@H]2CC(OC(=O)[C@H](CO)c3ccccc3)C[C@H]1[C@H]1O[C@@H]12 (stereo not given in full) |  | 88.8% (inactive)
CN(C)CCc1c[nH]c2ccc(CS(=O)(=O)N3CCCC3)cc12 | 5900 nM (active) | 
CCCCC(F)(F)[C@@]1(O)CC[C@H]2[C@H](CC(=O)[C@@H]2CCCCCCC(=O)O)O1 |  | 104% (inactive)
CC1(C)[C@H]2CC[C@]3(C)[C@@H](C(=O)C=C4[C@@H]5C[C@@](C)(C(=O)O)CC[C@]5(C)CC[C@]43C)[C@@]2(C)CC[C@@H]1O |  | 85.6% (inactive)
CC(C)N(C[C@H]1O[C@@H](n2cnc3c(N)ncnc32)[C@H](O)[C@@H]1O)C1CC(CCc2nc3ccc(C(C)(C)C)cc3[nH]2)C1 (stereo not given in full) | 1050 nM (active) | 
O=C(O)c1cc(=O)c2c(OCC(O)COc3cccc4oc(C(=O)O)cc(=O)c34)cccc2o1 |  | 104% (inactive)
C=C1c2cccc(O)c2C(O)=C2C(=O)[C@@]3(O)C(O)=C(C(N)=O)C(=O)[C@@H](N(C)C)[C@@H]3[C@@H](O)[C@H]12 |  | 71.9% (inactive)
O=C(CN1C(=O)C2(CCCC2)NC[C@H]1c1cc(F)cc(F)c1)Nc1ccc2c(c1)C[C@@]1(C2)C(=O)Nc2ncccc21 |  | 89.9% (inactive)
COc1ccc2nc(S(=O)Cc3ncc(C)c(OC)c3C)[nH]c2c1 (stereo not given) |  | 72.9% (inactive)
CCOc1cc2ncc(C#N)c(Nc3ccc(OCc4ccccn4)c(Cl)c3)c2cc1NC(=O)C=CCN(C)C | 148 nM (active) | 
COc1ccccc1OCC(O)COC(N)=O (stereo not given) |  | 86.5% (inactive)
CCC(C)(Oc1ccc(C2(c3ccc(OC(C)(CC)C(=O)O)cc3)CCCCC2)cc1)C(=O)O (stereo not given) |  | 79.3% (inactive)
N[C@H]1CN(c2c(F)cc3c(=O)c(C(=O)O)cn(C4C[C@@H]4F)c3c2Cl)CC12CC2 (stereo not given in full) |  | 100% (inactive)
COc1ccc2c(c1OC)C(=O)OC2[C@H]1c2c(cc3c(c2OC)OCO3)CCN1C (stereo not given in full) | 118 nM (active) | 

Compound | Potency | viability
CC(C)OC(=O)C(C)(C)Oc1ccc(C(=O)c2ccc(Cl)cc2)cc1 | 10500 nM (active) | 
O=Nc1c(-c2c(O)[nH]c3cc(Br)ccc23)[nH]c2ccccc12 | 743 nM (active) | 
CCN(CC)CCOc1ccc(Cc2ccccc2)cc1 | 4180 nM (active) | 
CC1(C)[C@H](O[C@H]2O[C@H](C(=O)O)[C@@H](O)[C@H](O)[C@H]2O[C@@H]2O[C@H](C(=O)O)[C@@H](O)[C@H](O)[C@H]2O)CC[C@@]2(C)[C@H]1CC[C@]1(C)[C@H]2C(=O)C=C2[C@H]3C[C@@](C)(C(=O)O)CC[C@]3(C)CC[C@]21C |  | 107% (inactive)
Cc1c(C(=O)NN2CCCCC2)nn(-c2ccc(Cl)cc2Cl)c1-c1ccc(Cl)cc1 |  | 81.8% (inactive)
O=C(CCCCCCC(=O)Nc1cccnc1)NO | 8330 nM (active) | 
COC1=C(OC)C(=O)C(CCCCCCCCCCO)=C(C)C1=O |  | 67.6% (inactive)
C=CCc1cc(OC)c(O)c(C(=O)NCCO)c1 |  | 74.8% (inactive)
Nc1nccc(Oc2ccc(NC(=O)c3c[nH]cc(-c4ccc(F)cc4)c3=O)cc2F)c1Cl | 590 nM (active) | 
CN1C(C(=O)Nc2ccccn2)=C(O)c2sccc2S1(=O)=O |  | 91.1% (inactive)
Oc1ccc(C2=Cc3ccc(O)cc3OC2)cc1 | 3320 nM (active) | 
CN[C@H]1[C@@H](O)[C@@H]2O[C@@H]3O[C@H](C)CC(=O)[C@]3(O)O[C@@H]2[C@@H](NC)[C@H]1O |  | 104% (inactive)
CN(C)c1nc(Cc2ccc(NC(=O)c3ccc(C(F)(F)F)cc3)cc2)nc(N(C)C)c1CC(=O)O |  | 76.5% (inactive)
Nc1nc(Cl)nc2c1ncn2[C@H]1C[C@H](O)[C@@H](CO)O1 | 105 nM (active) | 
O=C(CCCN1CCC(O)(c2ccc(Cl)cc2)CC1)c1ccc(F)cc1 |  | 78.6% (inactive)
CC#CCn1c(N2CCC[C@@H](N)C2)nc2c1c(=O)n(Cc1nc(C)c3ccccc3n1)c(=O)n2C |  | 94.8% (inactive)
Cc1ccc(NC(=O)C2(c3ccc4c(c3)OC(F)(F)O4)CC2)nc1-c1cccc(C(=O)O)c1 | 74.3 nM (active) | 
c1cc(CN2CCCNCCNCCCNCC2)ccc1CN1CCCNCCNCCCNCC1 |  | 106% (inactive)
O=C(O)Cc1cccc(OCCCN(Cc2cccc(C(F)(F)F)c2Cl)CC(c2ccccc2)c2ccccc2)c1 |  | 104% (inactive)
COc1ccc2cc([S+]([O-])Cc3ncc(C)c(OC)c3C)nc2c1 |  | 80.9% (inactive)
